Source: PubChem BioAssay
Results filed as inconclusive are left out. Calls of active or inactive are those of the source.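 Rule for the calls, unless noted: active = viability increase at or above a cutoff of the median across tested compounds plus 3 SD (cut at about 8.5% in these data, passing the limit was not always enough); inconclusive = some gains above the cutoff, reason not given; inactive = the rest.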

Key:
[1] = reducers of endogenous Her2 protein level, primary screen, SKBR3 breast tumor cells, AlphaScreen, ATP viability (AID 461;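 active = Her2 level under about 52% in both replicate screens, with viability over 70% of control, limit read from the data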;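 for Her2 level: lower value means less Her2 protein in the cells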;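 for viability: percent of carrier control wells set as 100% viability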); conditions: 18-24 h, measured here: SKBR3 viability, ATP luminescence, at 10 µM
[2] = biological target: Receptor tyrosine-protein kinase erbB-2 (Homo sapiens) (UniProt P04626); experiment: as above; conditions: 18-24 h, at 10 µM, stronger effect = lower value
[3] = SK-BR-3 cell growth inhibitors, pilot screen, 24 h, human (AID 572;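 active = viability at or below 10% of carrier control in both of two separate runs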;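 note: compound exposure lasted between 18 and 24 h rather than exactly 24 h; 100% = carrier-treated control wells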); conditions: SK-BR-3 viability, CellTiter-Glo luminescence, at 10 µM, stronger effect = lower value
[4] = HUVEC growth inhibition – cell-based, human, primary screen (AID 575;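 active = viability at or below 30% in both replicate assays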;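 note: 100% = median of untreated cell wells with 0.1% DMSO on each plate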); conditions: HUVEC proliferation, CellTiter-Glo luminescence, 72 h; at 10 µM; stronger effect = lower value
[5] = growth inhibitors of H69AR lung tumor, primary screen, human, duplicate replicates (AID 580;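 active = viability at or under a set limit in both replicates, limit being median viability minus 3 SD, cut at about 48% in these data, passing the limit was not always enough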;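 note: 100% = mean luminescence of untreated wells and 0% = no signal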); conditions: H69AR lung tumor cells viability, ATP luminescence, 72 h; at 10 µM; stronger effect = lower value
[6] = reversal of MRP1-mediated doxorubicin resistance, pilot screen, H69AR cells, doxorubicin co-treatment (AID 601;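 active = viability loss from added drug above about 55%, and viability with drug at most 40%, in both replicates, limit read from the data, passing the limit was not always enough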); conditions: CellTiter-Glo, 72 h, at 10 µM; for differential viability (reversal): stronger effect = higher value
[7] = 384-well plate pilot, post-Golgi transport modulator project, inhibition of yeast transport mutant growth (AID 636; in the data active = inhibition above about 31%); conditions: absorbance 615 nm, about 18 h, stronger effect = higher value
[8] = growth suppression of yeast trafficking mutant, preliminary HTS, modulators of trafficking downstream of Golgi apparatus project, 1536-format plate, OD 615 nm (AID 637; in the data active = inhibition above about 30%); conditions: yeast transport mutant growth, absorbance 615 nm, 18 h; stronger effect = higher value
[9] = OD615 S. cerevisiae growth inhibition, permissive medium, pilot counter-assay, permissive growth control for S. cerevisiae lifespan shortening project (AID 705;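 active = growth inhibition above 25% in both replicates, a cutoff set 3 SD above the mean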); conditions: OD615, 24 h, at 10 µM, stronger effect = higher value
[10] = Restrictive medium S. cerevisiae growth inhibition, OD615, pilot screen of yeast lifespan reduction project, restrictive growth control (AID 706;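 active = growth inhibition above a set limit, 3 SD over mean compound inhibition, in both replicates, cut at about 43% in these data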;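 note: modified DeaD lifespan yeast strain shifted to restrictive glucose medium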); conditions: OD615, 48 h, at 10 µM, stronger effect = higher value
[11] = viability gain of MRP-1-high H69AR cells under doxorubicin, pilot screen, MRP-1 activator project, CellTiter-Glo, duplicate (AID 807); conditions: H69AR viability with doxorubicin, CellTiter-Glo luminescence; at 10 µM; stronger effect = higher value;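 note: compound pretreatment 18-22 h then 72 h combined with doxorubicin; 0% = doxorubicin alone and 100% = vehicle without doxorubicin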
[12] = growth suppression of beta-catenin knockout HCT116, pilot screen, human colon tumor cells (AID 823;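 active = cell viability at or below a set limit in both duplicate runs, the limit being the all-compound median minus 4 SD, cut at about 23% in these data, passing the limit was not always enough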;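 note: 0% = wells killed by 20 µM Hyamine and 100% = untreated DMSO cell wells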); conditions: CellTiter-Glo, 60 h, at 10 µM, stronger effect = lower value
[13] = growth suppression of PTEN-deleted HCT116, pilot screen, cell-based, HCT116 clonal line, CellTiter-Glo (AID 824;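 active = viability at or below 27.92% in each of two runs, the all-compound median minus 4 SD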;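 note: 0% = 20 µM Hyamine control and 100% = vehicle cell control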); conditions: 60 h, at 10 µM, stronger effect = lower value
[14] = inhibitors of the yeast RAM network, pilot screen, dse1pr::URA3 reporter, 5-FOA selection (AID 869;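 active = inhibition over a set limit, the all-compound mean plus 3 SD, in both replicate runs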;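 note: 0% = DMSO wells with no growth and 100% = 10 µM 1-NA-PP1 with full growth; RAM network block rescues cells from 5-FOA so hits raise OD615 growth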); conditions: S. cerevisiae dse1pr::URA3 5-FOA growth, OD615, 2 d; at 10 µM; stronger effect = higher value; strain carries analog-sensitive mutant Cbk1 kinase
[15] = RAM signaling pathway blockade in yeast – S. cerevisiae, Pdr1DBD-CYC8 efflux-inhibited sensitized strain, primary screen (AID 1298;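 active = RAM network inhibition above 8.4% in each of two replicates, 3 SD over the compound average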;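 note: 0% = DMSO untreated cells without growth and 100% = 10 µM 1-NA-PP1 full growth; higher means more yeast growth rescued from 5-FOA killing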); conditions: S. cerevisiae cbk1-as DSE1-URA3 strain, 5-FOA growth OD615, 2 d; at 50 µM; stronger effect = higher value
[16] = H69AR cells + 2 uM doxorubicin, measured here: viability with 2 uM doxorubicin, stronger effect = lower value
[17] = H69AR cells, compound alone cytotoxicity

Receptor tyrosine-protein kinase erbB-2 (Homo sapiens), sequence (P04626 whole entry, looked up): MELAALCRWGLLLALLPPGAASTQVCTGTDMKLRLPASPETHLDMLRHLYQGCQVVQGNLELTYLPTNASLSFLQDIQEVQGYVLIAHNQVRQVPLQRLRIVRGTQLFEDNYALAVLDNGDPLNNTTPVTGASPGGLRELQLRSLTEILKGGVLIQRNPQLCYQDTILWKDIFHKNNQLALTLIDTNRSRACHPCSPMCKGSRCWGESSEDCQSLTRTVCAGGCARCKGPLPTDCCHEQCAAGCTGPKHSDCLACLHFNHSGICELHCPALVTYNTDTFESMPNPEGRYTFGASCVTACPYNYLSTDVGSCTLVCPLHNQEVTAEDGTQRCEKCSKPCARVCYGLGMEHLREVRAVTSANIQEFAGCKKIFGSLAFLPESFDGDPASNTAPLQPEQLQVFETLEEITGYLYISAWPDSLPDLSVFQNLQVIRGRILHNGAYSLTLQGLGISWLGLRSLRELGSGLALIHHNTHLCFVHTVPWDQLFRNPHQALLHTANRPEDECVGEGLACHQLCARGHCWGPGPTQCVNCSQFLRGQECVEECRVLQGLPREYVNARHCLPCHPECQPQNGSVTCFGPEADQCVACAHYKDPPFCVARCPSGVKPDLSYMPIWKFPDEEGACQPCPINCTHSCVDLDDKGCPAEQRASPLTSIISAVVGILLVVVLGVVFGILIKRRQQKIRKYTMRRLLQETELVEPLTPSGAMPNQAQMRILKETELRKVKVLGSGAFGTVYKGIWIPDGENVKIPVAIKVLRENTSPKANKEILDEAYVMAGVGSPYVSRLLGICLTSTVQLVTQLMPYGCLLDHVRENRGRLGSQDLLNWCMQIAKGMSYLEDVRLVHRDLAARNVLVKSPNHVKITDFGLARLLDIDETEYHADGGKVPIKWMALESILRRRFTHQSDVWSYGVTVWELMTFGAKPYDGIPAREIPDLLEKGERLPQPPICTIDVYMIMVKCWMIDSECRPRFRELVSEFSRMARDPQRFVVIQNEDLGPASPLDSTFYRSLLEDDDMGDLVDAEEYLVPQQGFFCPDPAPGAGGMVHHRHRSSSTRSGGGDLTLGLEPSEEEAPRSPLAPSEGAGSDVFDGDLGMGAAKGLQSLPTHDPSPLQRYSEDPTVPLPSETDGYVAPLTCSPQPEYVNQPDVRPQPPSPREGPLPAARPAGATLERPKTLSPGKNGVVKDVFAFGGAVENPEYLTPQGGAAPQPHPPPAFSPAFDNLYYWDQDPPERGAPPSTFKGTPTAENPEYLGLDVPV

Structure (SMILES) | viability [1] [%] | Her2 level [2] | viability [3] | viability [4] | viability [5] | differential viability (reversal) ([6]; H69AR cells + 2 uM doxorubicin) | viability [6, 16] [%] | viability [6, 17] [%] | inhibition [7] | inhibition [8] | growth inhibition [9] | growth inhibition [10] | viability increase [11] | viability [12] | viability [13] | inhibition [14] | RAM network inhibition [15]
COc1ccc(C(C)N2CC34C=CC(O3)C(C(=O)OCC(C)C)C4C2=O)cc1 (stereo not drawn) | 103 | 89.5% (inactive) | 103% (inactive) | 97.2% (inactive) | 85.1% (inactive) | 3.22% (inactive) | 81.9 | 85.1 | -4.27% (inactive) | -2.33% (inactive) | -0.88% (inactive) | -7.06% (inactive) | -2.51% (inactive) | 103% (inactive) | 88.5% (inactive) | 1.82% (inactive) | 4.69% (inactive)
CCOc1ccc(NC(=O)CCN2CCN(c3ccccc3)CC2)cc1 | 94.5 | 104% (inactive) | 94.5% (inactive) | 95.3% (inactive) | 82.5% (inactive) | 4% (inactive) | 78.5 | 82.5 | -0.9% (inactive) | 3.17% (inactive) | 4.18% (inactive) | -17.7% (inactive) | -3.89% (inactive) | 90.4% (inactive) | 80.4% (inactive) | 0.545% (inactive) | 3.81% (inactive)
CCCn1c(OC)nc2c1c(=O)n(C)c(=O)n2C | 89.5 | 88.5% (inactive) | 89.5% (inactive) | 83.2% (inactive) | 94.4% (inactive) | 0.235% (inactive) | 94.1 | 94.4 | -2.53% (inactive) | -2.5% (inactive) | -10.7% (inactive) | -9.12% (inactive) | 0.06% (inactive) | 107% (inactive) | 97% (inactive) | 2.22% (inactive) | 2.06% (inactive)
CN(C(=O)c1ccco1)c1nnc(C23CC4CC(CC(C4)C2)C3)s1 | 86 | 87% (inactive) | 86% (inactive) | 60.3% (inactive) | 75.9% (inactive) | -0.595% (inactive) | 76.5 | 75.9 | -3.73% (inactive) | -0.83% (inactive) | -8.84% (inactive) | -8.94% (inactive) | -7.07% (inactive) | 79.5% (inactive) | 66% (inactive) | 0.17% (inactive) | 5.35% (inactive)
CCOc1ccc(CCN2C(=O)C3C4C=CC(C4)C3C2=O)cc1OCC (stereo not drawn) | 96 | 93.5% (inactive) | 96% (inactive) | 97.7% (inactive) | 87.9% (inactive) | 4.56% (inactive) | 83.4 | 87.9 | -6.27% (inactive) | -1.67% (inactive) | 0.49% (inactive) | 3.99% (inactive) | -0.38% (inactive) | 102% (inactive) | 101% (inactive) | 1.38% (inactive) | 1.5% (inactive)
O=C(Nc1cccc(F)c1)C1C2C=CC3(CN(CCCN4CCOCC4)C(=O)C13)O2 (stereo not drawn) | 96 | 104% (inactive) | 96% (inactive) | 89.4% (inactive) | 103% (inactive) | 20.3% (inactive) | 83.1 | 103 | -2.27% (inactive) | -3.11% (inactive) | 1.12% (inactive) | 1.81% (inactive) | 0.8% (inactive) | 106% (inactive) | 106% (inactive) | 0.595% (inactive) | 2.03% (inactive)
O=C(Cc1cccs1)Nc1ccccc1NC(=O)Cc1cccs1 | 81 | 87.5% (inactive) | 81% (inactive) | 107% (inactive) | 94.7% (inactive) | 3.74% (inactive) | 91 | 94.7 | -1.15% (inactive) | -7.83% (inactive) | -1.23% (inactive) | -8.9% (inactive) | -4% (inactive) | 92% (inactive) | 91.9% (inactive) | 0.905% (inactive) | -0.25% (inactive)
Cc1nc2sc(C(c3cccs3)N3CCOCC3)c(O)n2n1 (stereo not drawn) | 90 | 100% (inactive) | 90% (inactive) | 94.8% (inactive) | 88.6% (inactive) | -4.79% (inactive) | 93.4 | 88.6 | -7.73% (inactive) | -0.83% (inactive) | -7.23% (inactive) | -11.9% (inactive) | -0.31% (inactive) | 107% (inactive) | 94.2% (inactive) | 1.54% (inactive) | 1.99% (inactive)
O=C(CN1CCN(Cc2ccc(F)cc2Cl)C1=O)NCCCN1CCOCC1 | 99 | 104% (inactive) | 99% (inactive) | 95.2% (inactive) | 102% (inactive) | 14% (inactive) | 87.8 | 102 | -3.07% (inactive) | -5.08% (inactive) | -6.96% (inactive) | 8.75% (inactive) | -0.41% (inactive) | 94.5% (inactive) | 97.3% (inactive) | 0.47% (inactive) | 1.91% (inactive)
CC1CCc2nn(CC(=O)NCCN3CCCCC3C)cc2C1 (stereo not drawn) | 85 | 104% (inactive) | 85% (inactive) | 103% (inactive) | 90% (inactive) | -2.58% (inactive) | 92.6 | 90 | -2.18% (inactive) | 0.83% (inactive) | 0.05% (inactive) | -11% (inactive) | -1.56% (inactive) | 101% (inactive) | 98.5% (inactive) | 2.96% (inactive) | 1.89% (inactive)
CCn1cc(C(=O)NCCC2=CCCCC2)c(=O)c2cc(S(=O)(=O)N(C)C)ccc21 | 82.5 | 98.5% (inactive) | 82.5% (inactive) | 70.4% (inactive) | 71.7% (inactive) | 9.64% (inactive) | 62.1 | 71.7 | -4.67% (inactive) | -3.61% (inactive) | -14.2% (inactive) | -29.6% (inactive) | -4.4% (inactive) | 86.4% (inactive) | 72.6% (inactive) | 1.37% (inactive) | 1.83% (inactive)
CCC(C)C(NC(=O)C1CCC(C)CC1)C(=O)NCc1cccnc1 (stereo not drawn) | 99 | 87.5% (inactive) | 99% (inactive) | 82.4% (inactive) | 102% (inactive) | 5.36% (inactive) | 96.3 | 102 | -6.89% (inactive) | 3.17% (inactive) | -12.5% (inactive) | -2.67% (inactive) | -0.91% (inactive) | 86.4% (inactive) | 87.7% (inactive) | 0.265% (inactive) | 4.7% (inactive)
CN(C)CCCN1C(=O)CSC1c1ccccc1 (stereo not drawn) | 100 | 99% (inactive) | 100% (inactive) | 91.6% (inactive) | 94.4% (inactive) | 4.35% (inactive) | 90.1 | 94.4 | -4.67% (inactive) | -1.83% (inactive) | -2.19% (inactive) | -1.53% (inactive) | -0.9% (inactive) | 104% (inactive) | 101% (inactive) | 1.47% (inactive) | 0.73% (inactive)
O=C1c2ccccc2C(Nc2ccc(F)cc2F)N1CCN1CCOCC1 (stereo not drawn) | 83 | 83% (inactive) | 83% (inactive) | 87.8% (inactive) | 78.2% (inactive) | -3.69% (inactive) | 81.9 | 78.2 | -5.73% (inactive) | 3.17% (inactive) | 0.235% (inactive) | -1.68% (inactive) | -1.58% (inactive) | 98.8% (inactive) | 104% (inactive) | 1.3% (inactive) | 0.93% (inactive)
Cc1ccc(C(C)C)c(OCCCN2CC(C)OC(C)C2)c1 (stereo not drawn) | 98.5 | 85% (inactive) | 98.5% (inactive) | 101% (inactive) | 89.4% (inactive) | -9.6% (inactive) | 99 | 89.4 | 75.4% (active) | 27.7% (inactive) | -7.86% (inactive) | -13.4% (inactive) | -2.59% (inactive) | 78.5% (inactive) | 89.3% (inactive) | 0.705% (inactive) | 1.47% (inactive)
COc1ccccc1CNC(=O)C1CCCN(S(=O)(=O)c2cccc3cccnc23)C1 (stereo not drawn) | 92.5 | 98.5% (inactive) | 92.5% (inactive) | 111% (inactive) | 92% (inactive) | -0.39% (inactive) | 92.3 | 92 | -4.53% (inactive) | -2.17% (inactive) | -5.17% (inactive) | -12.7% (inactive) | -3.42% (inactive) | 90.6% (inactive) | 91.6% (inactive) | 3.08% (inactive) | 6.37% (inactive)
Cc1ccccc1-n1c(Cn2c(=O)sc3ccccc32)nnc1SCC(=O)N1CCCC1 | 109 | 90.5% (inactive) | 109% (inactive) | 98% (inactive) | 93.7% (inactive) | 12.6% (inactive) | 81.1 | 93.7 | -4% (inactive) | 6.89% (inactive) | -2.21% (inactive) | 6.39% (inactive) | -0.45% (inactive) | 98.6% (inactive) | 104% (inactive) | -0.765% (inactive) | 8.27% (inactive)
Cc1cc(N)n2nc(-c3ccccc3)cc2n1 | 95 | 71% (inactive) | 95% (inactive) | 57.4% (inactive) | 80.1% (inactive) | 11.5% (inactive) | 68.5 | 80.1 | -1.82% (inactive) | -0.33% (inactive) | -14.1% (inactive) | -13.9% (inactive) | -3.46% (inactive) | 65.1% (inactive) | 65.3% (inactive) | 1.33% (inactive) | 4.23% (inactive)
CCOC(=O)N1CCN(Cc2nc3c(c(=O)n(C)c(=O)n3C)n2Cc2ccccc2)CC1 | 104 | 106% (inactive) | 104% (inactive) | 96.3% (inactive) | 89.1% (inactive) | 10.5% (inactive) | 78.7 | 89.1 | -2.13% (inactive) | 2.62% (inactive) | -8.18% (inactive) | -4.35% (inactive) | -4.1% (inactive) | 97.3% (inactive) | 98% (inactive) | 0.61% (inactive) | 4.53% (inactive)
